Sampled rows, rich in hits. Any-hit rate of the full collection: about 0.38%.
Rab2A wt mod: changes GTP binding to wildtype dog Rab2A, up or down; P61105; GST-Rab2 wt beads, Bodipy-GTP binding, flow cytometry; GTP binding activity, % at 10 µM; 190,000 tested, 0.19% active;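 active = GTP binding activity at least 20 points away from 100%, either lowered or raised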
HRas wt GTP bind: modulators of GTP binding to human HRas wildtype | P01112 | AID 759 | 190,000 tested, 0.14% active | GST-Ras wt beads, Bodipy-FL-GTP binding, flow cytometry; actives lie on both sides | GTP binding activity, % at 10 µM;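 active = GTP binding activity at least 20% away from the 100% baseline, either lowered as inhibitor or raised as activator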
Target sequence (P01112 whole entry, looked up): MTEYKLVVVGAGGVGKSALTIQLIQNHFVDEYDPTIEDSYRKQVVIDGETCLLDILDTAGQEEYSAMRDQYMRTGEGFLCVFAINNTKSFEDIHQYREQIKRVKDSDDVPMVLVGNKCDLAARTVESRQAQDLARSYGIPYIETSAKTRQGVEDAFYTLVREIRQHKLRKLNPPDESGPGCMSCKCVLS
Rac1 act GTP bind: alters GTP binding to activated mutant human Rac1; P63000; GST-Rac1 activated beads, fluorescent GTP binding, flow cytometry; actives lie on both sides; 100% means binding = to untreated wells; percent activity (GTP binding), % at 10 µM; 190,000 tested, 0.11% active; AID 764;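 active = GTP binding at least 20 percentage points away from the 100% baseline, in either direction, so actives lie on both sides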
Rac1 wt GTP bind: alters GTP binding to wildtype human Rac1 | P63000 | GST-Rac1 beads, fluorescent GTP binding, flow cytometry; actives lie on both sides; 0 = cold GTP competed, 100 = untreated | GTP binding activity (% of control), % at 10 µM | 190,000 tested, 0.27% active;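 active = GTP binding activity at least 20 points away from the 100% control level, either lower or higher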
Cdc42 wt GTP: changes GTP binding to wildtype human Cdc42; P60953; GST-Cdc42 beads, Bodipy-GTP binding, flow cytometry; actives lie on both sides; percent activity (GTP binding), % at 10 µM; 190,000 tested, 0.2% active;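 active = percent activity GTP binding at least 20 points away from the 100% baseline, either down as inhibitor or up as activator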;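 note: median bead fluorescence of bound Bodipy-FL-GTP at 100 nM; below 100% means less GTP binding so inhibitor and above means activator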
Rab7 wt modul: dog Rab7 wildtype GTP binding, inhibitors and activators | GTP binding activity (percent of control), % at 10 µM | GST-Rab7 beads, fluorescent GTP binding, flow cytometry; actives lie on both sides; untreated = 100%, excess cold GTP = 0% | AID 758 | 190,000 tested, 0.055% active;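 active = fluorescent GTP binding to Rab7 beads changed by at least 20 points from the 100% baseline, either direction, mostly lower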;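 note: median green fluorescence of bound Bodipy-FL-GTP per Rab7 bead population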
Numbers stand for hits; . = inactive; [ ] = another dose, or the depositor's remark.

SMILES	Rab2A wt mod	HRas wt GTP bind	Rac1 act GTP bind	Rac1 wt GTP bind	Cdc42 wt GTP	Rab7 wt modul
O=c1[nH]c(=O)n(Cc2ccccc2Cl)c(O)c1/C=C1/C=CC=N1	.	.	.	.	.	.
CCn1nc(/C=C/c2ccccc2)nc2c(=O)n(C)c(=O)nc1-2	.	.	.	.	76	.
Cc1c(N=Nc2c(O)[nH]c(=S)[nH]c2=O)c(=O)n(-c2ccccc2)n1C	.	.	.	.	.	.
CCOCCCn1c(N)c(C(=O)Nc2sc3c(c2C(=O)OC)CCCC3)c2nc3ccccc3nc21	72	72	.	.	72	.
COc1ccc(C2NCCc3[nH]cnc32)cc1 (stereo not drawn)	.	.	.	.	.	.
Cc1cccc(-n2c(O)c(C=Nc3ccc(Br)cn3)c(=O)[nH]c2=O)c1	.	.	.	.	.	.
Cc1ccc(-n2c(O)c(/C=N/c3ncc(Br)cc3Br)c(=O)[nH]c2=O)cc1	.	.	.	123[activator]	.	.
O=c1[nH]c(=S)[nH]c(O)c1N=Nc1ccc(S(=O)(=O)N2CCc3ccccc32)cc1	.	.	.	120[activator]	.	.
